Sfp PPTase inh: inhibitors of Bacillus subtilis Sfp phosphopantetheinyl transferase; Q9F4F7; Biochemical Sfp PPTase activity, qHTS; Potency, µM, for the others: largest response in the series, negative = inhibition, usual class: inhibitors; 310,000 compounds, 3.5% hits; AID 1490;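 also: the enzyme is Sfp with the accession as filed and its product quenches rhodamine fluorescence; 0% = enzyme reaction without inhibitor and -100% = no enzyme wells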
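Step 1, compound plus 15 nM Sfp-PPTase, 15 min, room temperature. Step 2, add rhodamine-CoA (5 uM) and BHQ-2-YbbR (12.5 uM). Step 3, read 525/598 nm fluorescence at 0 and 30 min.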
VDR inhibitor: vitamin D3 receptor (human) inhibition; VDR-SRC2-3 peptide fluorescence polarization, 2 h; 400,000 compounds, 0.93% hits; AID 504847; P11473; Potency, µM, for inactives: max response, negative = inhibition, most hits filed as inhibitors; also: % is scaled to controls: 0 for no effect and ±100 for the full control effect
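VDR–SRC2-3 interaction, FP format. Cmpds 23 nl via pintool, brief spin, 2 h ambient incubation.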
TrxR1 substrate: rat thioredoxin reductase 1 substrate activity; O89049; purified TrxR1 substrate turnover, NADPH consumption readout; Potency, µM (titrated, usually from 114 µM), for inactives: at the top dose activity change, negative = substrate turnover; 390,000 compounds, 0.01% hits; AID 588456; also: % is scaled to controls: 0 for no effect and ±100 for the full control effect; nearly all actives have a fitted effect of over 50% in size
Target sequence (O89049 whole entry, looked up): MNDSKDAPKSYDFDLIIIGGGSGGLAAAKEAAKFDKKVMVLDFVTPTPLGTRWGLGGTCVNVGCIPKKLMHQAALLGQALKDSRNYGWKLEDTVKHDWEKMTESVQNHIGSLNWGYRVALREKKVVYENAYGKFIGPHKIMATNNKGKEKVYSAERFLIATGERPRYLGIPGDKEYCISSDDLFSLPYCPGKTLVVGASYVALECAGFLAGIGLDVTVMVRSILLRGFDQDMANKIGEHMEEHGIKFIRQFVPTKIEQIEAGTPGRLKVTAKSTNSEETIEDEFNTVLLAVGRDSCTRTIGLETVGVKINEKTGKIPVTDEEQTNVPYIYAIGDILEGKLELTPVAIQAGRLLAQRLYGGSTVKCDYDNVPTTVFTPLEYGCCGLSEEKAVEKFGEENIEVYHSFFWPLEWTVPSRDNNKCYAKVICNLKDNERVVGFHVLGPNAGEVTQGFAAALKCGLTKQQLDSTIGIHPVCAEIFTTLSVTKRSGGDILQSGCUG
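Rat TrxR1, dispensed at 90 nM, was prereduced with 400 uM NADPH (final) for 5 min at ~22 deg C, then incubated with compound 15 min before 400 uM selenite. A first-read NADPH fluorescence drop versus no-compound background flagged substrates.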
rTrxR1 inhibitor: rat TrxR1 inhibition. O89049. recombinant rTrxR1, NADPH fluorescence consumption, selenite substrate. Potency, µM (series often up to 114 µM), for the others: at the highest dose activity change, negative = inhibition, usual class: inhibitors. 390,000 compounds, 1% hits. AID 588453; also: % is scaled to controls: 0 for no effect and ±100 for the full control effect; nearly all actives have a fitted effect of over 65% in size
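Rat TrxR1 (90 nM in the dispensed reagent) was pre-reduced with 400 uM NADPH for 5 min at room temperature, then incubated with compound for 15 min. After 400 uM selenite was added, NADPH fluorescence (Ex 340/Em 450 nm) was followed for 8 min.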
PLK1 PBD block: PLK1 (human) polo-box domain binding inhibition. Plk1 PBD binding of FITC phosphopeptide, fluorescence polarization. Potency, µM, without a hit: max response, negative = inhibition, usual class: inhibitors. 360,000 compounds, 2.8% hits. AID 720504; also: series mostly up to about 57 µM; % is scaled to controls: 0 for no effect and ±100 for the full control effect; nearly all actives have a fitted effect of over 65% in size
IDH1 R132H inh: inhibitors of human mutant IDH1 R132H | O75874 | IDH1-R132H enzyme, NADPH consumption, diaphorase/resazurin fluorescence | Potency, µM (highest dose often 76.6 µM), inactives show at the highest dose activity change, negative = inhibition, most hits filed as inhibitors | 390,000 compounds, 0.093% hits; also: % is scaled to controls: 0 for no effect and ±100 for the full control effect; nearly all actives have a fitted effect of over 65% in size
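IDH1-R132H (0.5 ug/mL dispensed) in pH 7.5 Tris buffer was preincubated 30 min with compound, then given a substrate mix of 0.016 mM NADPH and 2 mM alpha-KG for 80 min at room temperature; remaining NADPH was read by diaphorase/resazurin fluorescence.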
VDR confirm: confirmation of human vitamin D receptor inhibitors | shares compounds with VDR inhibitor | VDR-coactivator inhibition assay, qHTS confirmation | Potency, µM, hits mostly inhibitors | 840 compounds, 89% hits | AID 602199
VDR FP fluor: VDR (human) coactivator binding inhibition, fluorescein polarization; shares compounds with VDR inhibitor; VDR-coactivator binding, fluorescein fluorescence polarization; Potency, µM (highest dose often 57.1 µM), for inactives: at the top dose activity change, negative = inhibition, usual class: inhibitors; 840 compounds, 48% hits; AID 602200
VDR bla: inhibits human VDR in beta-lactamase reporter cells; shares compounds with VDR inhibitor; VDR beta-lactamase reporter cells, FRET ratio; cells co-treated with VDR agonist LG190178; Potency, µM (doses to about 46.1 µM), for the others: top-dose activity change, negative = inhibition, most hits filed as inhibitors; 840 compounds, 23% hits; also: % is scaled to controls: 0 for no effect and ±100 for the full control effect
VDR viability: cell toxicity, VDR inhibitor hit counter-screen | AID 602204 | Potency, µM (doses to about 48.3 µM), inactives show top-dose activity change, negative = cytotoxicity, hits mostly cytotoxic | cytotoxicity counter-screen, cell viability, qHTS | shares compounds with VDR inhibitor | 840 compounds, 18% hits;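 also: plate controls were DMSO for no effect and high-concentration cycloheximide for full effect; nearly all actives have a fitted effect of over 75% in size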
An asterisk follows results filed as active; [ ] = remark or other dose. Compounds with a hit are over-represented: about 5.2% of the library has one in this group of screens. Calls follow the shape of the dose curve; as a rule, active = well fitted curve in the direction sought with a large enough effect; inconclusive = small, poorly fitted or top-dose-only effect, or another doubt; inactive = no such curve, though single readings can be large; an effect the other way counts as inactive or inconclusive. Potency is read from the fitted curve at half-maximal effect.

`COc1ccc(N=Cc2nc(-c3ccccc3)oc2OC(=O)c2ccccc2)cc1` gave Sfp PPTase inh -17.1%, VDR inhibitor 39.8µM*, TrxR1 substrate 1.6%, rTrxR1 inhibitor inconclusive, PLK1 PBD block inconclusive, IDH1 R132H inh -4.2%, VDR confirm 9.47*, VDR FP fluor inconclusive, VDR bla 2.1% and VDR viability 6.1%.
Cc1sc(NC(=O)COc2ccccc2)c(C#N)c1C was read as Sfp PPTase inh 22.4µM*, VDR inhibitor 50.1µM*, TrxR1 substrate -1.8%, rTrxR1 inhibitor 2.7%, PLK1 PBD block 7.52µM*, IDH1 R132H inh 4.9%, VDR confirm 23.8*, VDR FP fluor inconclusive, VDR bla 14.4% and VDR viability -0.5%.
For COC(=O)CSC1=NS(=O)(=O)c2ccccc21 the results were Sfp PPTase inh 3.55µM*, VDR inhibitor 31.6µM*, TrxR1 substrate -1.5%, rTrxR1 inhibitor 2.24µM*, PLK1 PBD block 2.99µM*, IDH1 R132H inh 1.2%, VDR confirm 8.44*, VDR FP fluor inconclusive, VDR bla 18.4% and VDR viability -3.8%.
COc1cc(/C=C2/C(=O)NN(c3ccccc3)C2=O)cc(Br)c1O was read as Sfp PPTase inh -11.5%, VDR inhibitor inconclusive, TrxR1 substrate inconclusive, rTrxR1 inhibitor inconclusive, PLK1 PBD block -7.6% and IDH1 R132H inh 11.9%.
O=C1NN(c2ccc(F)c(Cl)c2)C(=O)/C1=C\c1cccc(OC(=O)c2cccs2)c1 was read as Sfp PPTase inh -6.0%, VDR inhibitor 22.4µM*, TrxR1 substrate 2.4%[57.1 µM], rTrxR1 inhibitor inconclusive, PLK1 PBD block 1.06µM*, IDH1 R132H inh -21.9%, VDR confirm 10.6*, VDR FP fluor inconclusive, VDR bla -18.2% and VDR viability -8.9%.
O=C(NC1(O)C(=O)c2ccccc2C1=O)c1ccccc1 was read as Sfp PPTase inh inconclusive, VDR inhibitor inconclusive, TrxR1 substrate -4.7%, rTrxR1 inhibitor -0.1%, PLK1 PBD block -12.3%, IDH1 R132H inh -3.1%, VDR confirm 1*, VDR FP fluor 1µM*, VDR bla 5.8% and VDR viability 11.9%.
For CC(C)(C)c1nnc(NS(=O)(=O)c2ccc([N+](=O)[O-])cc2)s1 the results were Sfp PPTase inh -70.7%, VDR inhibitor inconclusive, TrxR1 substrate -0.3%, rTrxR1 inhibitor 10.1%, PLK1 PBD block 23.8µM*, IDH1 R132H inh -12.5%, VDR confirm 22.4*, VDR FP fluor 25.1µM*, VDR bla -10.1% and VDR viability 23.7%.
Screening O=C1CCC[C@@H]2C[C@@]3(C[C@@H]4CCN1[C@H]24)Nc1cc([N+](=O)[O-])ccc1NC3=NCc1ccccc1 returned TrxR1 substrate -17.0% and rTrxR1 inhibitor -15.7%.
`COc1ccc(/C=C/C(=O)c2ccc(O)cc2)cc1` gave Sfp PPTase inh 0.5%, VDR inhibitor 5.4%, TrxR1 substrate 2.2%, rTrxR1 inhibitor 2.8%, PLK1 PBD block 3.8% and IDH1 R132H inh 17.7%.
